Measured values reported in the supplement of paper PMC11732987, “Enantioselective OTUD7B fragment discovery through chemoproteomics screening and high-throughput optimisation” (Communications Chemistry, 2025).

Experiments:
Assay in all cases: log2 ratio of Biotin-Ahx-Ub-VS probe labelling (fragment/DMSO); higher = less target engagement (more negative = stronger competition), active = hit call of the paper (q ≤ 0.05, log2 ratio ≤ -1)
Conditions in all cases: compound concentration: 200 uM; treatment time: 3 h
ALG13 = biological target: T1, ALG13 (UniProt Q9NP73)
T1 sequence (whole entry): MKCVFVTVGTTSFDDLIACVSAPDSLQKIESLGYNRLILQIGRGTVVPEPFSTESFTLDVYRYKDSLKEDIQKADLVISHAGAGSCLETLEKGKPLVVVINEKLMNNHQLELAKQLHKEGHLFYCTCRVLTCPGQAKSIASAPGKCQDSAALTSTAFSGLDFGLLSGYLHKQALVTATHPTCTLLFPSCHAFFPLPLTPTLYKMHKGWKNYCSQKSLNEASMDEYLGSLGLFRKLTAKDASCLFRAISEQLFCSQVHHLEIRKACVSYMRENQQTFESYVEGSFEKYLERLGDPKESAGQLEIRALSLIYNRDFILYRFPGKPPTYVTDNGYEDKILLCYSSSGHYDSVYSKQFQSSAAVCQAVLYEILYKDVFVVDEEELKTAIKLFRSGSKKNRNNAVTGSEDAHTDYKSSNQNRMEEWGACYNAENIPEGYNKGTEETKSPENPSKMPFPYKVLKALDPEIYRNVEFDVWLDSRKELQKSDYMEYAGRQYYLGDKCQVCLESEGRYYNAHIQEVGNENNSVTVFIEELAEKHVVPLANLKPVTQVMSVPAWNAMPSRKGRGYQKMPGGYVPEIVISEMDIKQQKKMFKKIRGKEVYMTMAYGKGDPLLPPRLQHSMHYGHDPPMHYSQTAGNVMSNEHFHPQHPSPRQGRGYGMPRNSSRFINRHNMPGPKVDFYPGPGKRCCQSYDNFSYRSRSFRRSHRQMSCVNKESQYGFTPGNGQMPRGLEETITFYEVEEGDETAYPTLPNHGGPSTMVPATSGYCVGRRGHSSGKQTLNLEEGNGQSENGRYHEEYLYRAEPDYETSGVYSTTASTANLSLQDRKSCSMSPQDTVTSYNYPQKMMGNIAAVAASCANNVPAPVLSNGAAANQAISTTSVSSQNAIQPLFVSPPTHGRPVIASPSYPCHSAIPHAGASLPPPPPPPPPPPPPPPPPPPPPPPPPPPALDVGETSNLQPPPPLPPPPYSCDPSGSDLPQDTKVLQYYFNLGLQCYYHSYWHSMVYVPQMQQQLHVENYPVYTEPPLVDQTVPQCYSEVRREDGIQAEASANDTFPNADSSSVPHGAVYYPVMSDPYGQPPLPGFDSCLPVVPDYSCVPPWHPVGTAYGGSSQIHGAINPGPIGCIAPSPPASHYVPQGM
How it was run: (§1)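 HEK293T lysate, 495 µg per sample in Tris/CHAPS/IGEPAL buffer with protease inhibitors, was treated in triplicate with fragment at 200 µM or vehicle for 3 h and then with Biotin-Ahx-Ub-VS at 0.5 µM final for 1 h. Labelled DUBs were NeutrAvidin-enriched, digested with LysC and trypsin, and run by diaPASEF LC-MS/MS. Spectronaut label-free quantities were global-median-normalised, and values are average log2 fragment/vehicle ratios by unpaired t-test on proteins with ≥2 unique peptides.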

ATXN3 = ATXN3 (UniProt P54252)
Chain of ATXN3 (P54252 whole entry): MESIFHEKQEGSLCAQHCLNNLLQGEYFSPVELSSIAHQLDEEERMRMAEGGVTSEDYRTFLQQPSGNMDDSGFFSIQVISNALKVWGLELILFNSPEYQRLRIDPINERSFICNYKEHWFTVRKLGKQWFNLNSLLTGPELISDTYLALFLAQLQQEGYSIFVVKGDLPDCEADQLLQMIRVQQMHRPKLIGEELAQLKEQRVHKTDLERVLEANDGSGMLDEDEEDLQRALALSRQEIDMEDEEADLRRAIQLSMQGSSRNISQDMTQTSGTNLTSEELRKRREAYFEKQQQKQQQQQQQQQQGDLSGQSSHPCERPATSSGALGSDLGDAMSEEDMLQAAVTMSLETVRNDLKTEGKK
How it was run: as §1

BAP1 = biological target: T2, BAP1 (UniProt Q92560)
T2 sequence (whole entry): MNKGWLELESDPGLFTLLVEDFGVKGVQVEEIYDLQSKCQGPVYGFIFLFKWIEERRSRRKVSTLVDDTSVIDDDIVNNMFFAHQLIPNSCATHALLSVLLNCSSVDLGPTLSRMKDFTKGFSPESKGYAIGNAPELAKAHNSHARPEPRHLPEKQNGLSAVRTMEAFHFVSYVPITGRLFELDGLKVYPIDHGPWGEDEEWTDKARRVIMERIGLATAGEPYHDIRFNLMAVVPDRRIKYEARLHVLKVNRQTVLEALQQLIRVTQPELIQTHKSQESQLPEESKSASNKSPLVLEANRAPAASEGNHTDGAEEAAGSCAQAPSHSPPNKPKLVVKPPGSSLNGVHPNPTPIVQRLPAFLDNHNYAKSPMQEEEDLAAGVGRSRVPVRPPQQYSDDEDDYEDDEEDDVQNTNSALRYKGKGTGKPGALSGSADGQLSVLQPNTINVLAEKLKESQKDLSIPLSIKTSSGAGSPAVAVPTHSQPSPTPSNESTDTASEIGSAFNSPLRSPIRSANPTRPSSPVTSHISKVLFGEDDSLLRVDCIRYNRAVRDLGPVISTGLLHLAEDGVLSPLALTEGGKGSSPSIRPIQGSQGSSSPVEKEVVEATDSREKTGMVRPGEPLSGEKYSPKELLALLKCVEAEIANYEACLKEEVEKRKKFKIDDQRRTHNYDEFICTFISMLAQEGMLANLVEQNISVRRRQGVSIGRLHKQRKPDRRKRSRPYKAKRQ
How it was run: as §1

EIF3F = EIF3F (UniProt O00303)
Chain of EIF3F (O00303 whole entry): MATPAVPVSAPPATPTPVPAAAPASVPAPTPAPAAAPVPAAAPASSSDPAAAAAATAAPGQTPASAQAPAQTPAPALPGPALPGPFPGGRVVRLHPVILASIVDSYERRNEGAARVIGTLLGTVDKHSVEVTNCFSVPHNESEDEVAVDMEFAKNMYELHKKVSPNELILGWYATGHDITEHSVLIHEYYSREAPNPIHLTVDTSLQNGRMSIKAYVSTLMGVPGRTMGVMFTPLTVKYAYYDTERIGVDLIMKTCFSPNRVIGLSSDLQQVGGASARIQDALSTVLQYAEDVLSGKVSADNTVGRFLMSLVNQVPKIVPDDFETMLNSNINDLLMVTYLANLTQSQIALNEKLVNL
How it was run: as §1

EIF3H = EIF3H (UniProt O15372)
Chain of EIF3H (O15372 whole entry): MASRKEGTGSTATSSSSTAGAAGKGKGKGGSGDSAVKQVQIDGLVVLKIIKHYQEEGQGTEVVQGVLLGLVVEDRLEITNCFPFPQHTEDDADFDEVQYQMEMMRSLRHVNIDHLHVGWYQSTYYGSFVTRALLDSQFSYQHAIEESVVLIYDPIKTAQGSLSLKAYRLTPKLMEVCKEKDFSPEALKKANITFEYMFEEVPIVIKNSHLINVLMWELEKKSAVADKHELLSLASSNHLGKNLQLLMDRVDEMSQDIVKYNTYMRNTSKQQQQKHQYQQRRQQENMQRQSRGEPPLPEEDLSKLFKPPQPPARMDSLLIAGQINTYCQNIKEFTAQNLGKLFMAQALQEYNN
How it was run: as §1

FAM105A = biological target: T3, FAM105A (UniProt Q9NUU6)
T3 sequence (whole entry): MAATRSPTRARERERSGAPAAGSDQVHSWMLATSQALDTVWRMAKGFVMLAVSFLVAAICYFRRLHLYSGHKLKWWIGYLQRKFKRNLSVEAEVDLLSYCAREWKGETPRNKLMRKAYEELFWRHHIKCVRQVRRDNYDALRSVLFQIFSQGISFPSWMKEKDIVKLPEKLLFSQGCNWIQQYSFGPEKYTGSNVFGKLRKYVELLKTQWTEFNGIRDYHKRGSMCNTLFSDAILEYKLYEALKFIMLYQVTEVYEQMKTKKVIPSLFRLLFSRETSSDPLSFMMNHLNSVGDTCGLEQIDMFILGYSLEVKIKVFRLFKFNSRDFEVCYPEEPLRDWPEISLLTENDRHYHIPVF
How it was run: as §1

OTUB1 = OTUB1 (UniProt Q96FW1)
Chain of OTUB1 (Q96FW1 whole entry): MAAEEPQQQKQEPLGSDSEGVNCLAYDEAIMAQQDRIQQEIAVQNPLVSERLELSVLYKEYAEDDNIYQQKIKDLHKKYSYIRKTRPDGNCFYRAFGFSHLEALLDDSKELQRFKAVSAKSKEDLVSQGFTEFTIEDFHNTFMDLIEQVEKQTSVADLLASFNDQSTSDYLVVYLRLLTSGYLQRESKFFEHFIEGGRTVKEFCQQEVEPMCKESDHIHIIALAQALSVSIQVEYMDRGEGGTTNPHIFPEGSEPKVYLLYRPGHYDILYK
How it was run: as §1

OTUD4 = biological target: T4, OTUD4 (UniProt Q01804)
T4 sequence (whole entry): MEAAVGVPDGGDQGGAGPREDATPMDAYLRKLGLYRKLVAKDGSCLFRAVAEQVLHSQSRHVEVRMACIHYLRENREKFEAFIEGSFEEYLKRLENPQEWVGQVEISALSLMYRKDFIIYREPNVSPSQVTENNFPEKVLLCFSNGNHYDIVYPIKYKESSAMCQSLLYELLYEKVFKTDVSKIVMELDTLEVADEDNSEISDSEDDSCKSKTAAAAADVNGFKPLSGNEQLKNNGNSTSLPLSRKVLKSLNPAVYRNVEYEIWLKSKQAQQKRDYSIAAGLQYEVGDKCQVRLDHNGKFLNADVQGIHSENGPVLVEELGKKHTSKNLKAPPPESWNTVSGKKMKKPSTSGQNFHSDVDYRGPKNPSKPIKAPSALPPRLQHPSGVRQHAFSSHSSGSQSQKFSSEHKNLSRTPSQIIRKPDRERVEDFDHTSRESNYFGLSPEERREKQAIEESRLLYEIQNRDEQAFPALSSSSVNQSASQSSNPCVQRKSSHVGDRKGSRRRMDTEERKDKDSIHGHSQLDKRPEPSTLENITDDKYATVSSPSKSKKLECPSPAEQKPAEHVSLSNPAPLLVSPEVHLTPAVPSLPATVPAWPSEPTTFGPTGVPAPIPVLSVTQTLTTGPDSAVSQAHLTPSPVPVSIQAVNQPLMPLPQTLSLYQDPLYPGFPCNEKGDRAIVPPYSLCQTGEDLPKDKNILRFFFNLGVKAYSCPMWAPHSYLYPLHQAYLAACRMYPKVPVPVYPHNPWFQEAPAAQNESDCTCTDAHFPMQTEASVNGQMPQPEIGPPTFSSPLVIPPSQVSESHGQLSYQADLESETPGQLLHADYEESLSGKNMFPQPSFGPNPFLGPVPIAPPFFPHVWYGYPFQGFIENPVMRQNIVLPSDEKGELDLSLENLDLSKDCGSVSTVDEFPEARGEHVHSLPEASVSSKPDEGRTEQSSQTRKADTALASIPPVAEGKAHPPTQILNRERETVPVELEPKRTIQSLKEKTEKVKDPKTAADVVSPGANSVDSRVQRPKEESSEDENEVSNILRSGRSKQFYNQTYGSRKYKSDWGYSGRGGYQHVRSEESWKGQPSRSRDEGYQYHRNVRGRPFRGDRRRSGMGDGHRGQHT
How it was run: as §1

OTUD5 = biological target: T5, OTUD5 (UniProt Q96G74)
T5 sequence (whole entry): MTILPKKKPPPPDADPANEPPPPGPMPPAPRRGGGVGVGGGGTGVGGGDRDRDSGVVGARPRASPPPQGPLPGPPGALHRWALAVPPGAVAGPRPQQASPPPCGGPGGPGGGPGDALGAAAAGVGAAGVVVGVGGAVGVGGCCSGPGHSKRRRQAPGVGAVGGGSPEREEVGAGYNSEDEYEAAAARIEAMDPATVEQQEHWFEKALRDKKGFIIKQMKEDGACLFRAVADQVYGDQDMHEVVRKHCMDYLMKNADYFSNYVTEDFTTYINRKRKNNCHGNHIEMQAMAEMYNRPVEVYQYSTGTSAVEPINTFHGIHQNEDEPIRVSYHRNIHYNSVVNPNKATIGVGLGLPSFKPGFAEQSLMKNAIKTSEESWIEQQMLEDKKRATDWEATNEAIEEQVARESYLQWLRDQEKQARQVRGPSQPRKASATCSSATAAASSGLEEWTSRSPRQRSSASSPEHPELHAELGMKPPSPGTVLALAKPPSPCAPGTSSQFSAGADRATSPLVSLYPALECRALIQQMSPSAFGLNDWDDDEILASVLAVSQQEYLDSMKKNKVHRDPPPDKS
How it was run: as §1

Measured: log2 ratio of Biotin-Ahx-Ub-VS probe labelling

Cc1ccccc1OCC(=O)N1CCN(C(=O)CCl)CC1
inactive: ALG13 -0.255 | ATXN3 -0.894 | BAP1 -0.74 | EIF3F -0.317 | EIF3H 0.19 | FAM105A 0.252 | OTUB1 -0.249 | OTUD4 0.0744 | OTUD5 -0.161
